Data on 34 compounds can be found in ChEMBL document CHEMBL4513149, “CO-ADD screening of MMV (CH) - MMV compounds” (2021).

Potency and affinity values are given separately.

One test deals with Klebsiella pneumoniae. The note with it: Concentration 20 uM; ASSAY_TEST Inhibition of Bacterial Growth; detection method Absorption (OD600); MEDIA CAMHB; plate type 384well; NBS; CORNING #3640; time 18 hr.
The next test concerns Candida albicans. The note with it: 20 µM.
Another test relates to Cryptococcus neoformans. The note with it: Concentration 20 uM; ASSAY_TEST Inhibition of Fungal Growth; detection method Resazurin; Absorption (OD600-OD570); plate type 384well; NBS; CORNING #3640.

Broadly, the Inhibition is the relative decrease from the control value, in per cent. Regarding `COc1ccc(-c2onc(C(F)(F)F)c2-c2ccc(Cl)cc2)c(O)c1`, the Inhibition in the test on Klebsiella pneumoniae amounted to 9.85%; in the test on Candida albicans it was 2.64%; with Cryptococcus neoformans it was 8.78%.

On to `CC(C)(C)c1ccc(N[C@@H]2CCCC[C@H]2NC(=O)c2ccco2)cc1`, for which the results for the Inhibition with Klebsiella pneumoniae, in the test with Candida albicans and in the test on Cryptococcus neoformans were -12.61%, 5.24% and -2.08%, respectively.

As for `Cc1cc(C(=O)Nc2ccc(-c3ccccc3)cc2)no1`, the Inhibition in the test with Klebsiella pneumoniae was 16.31%; in the test with Candida albicans, 4.46%; in the test on Cryptococcus neoformans, -3.33%.

Regarding `Cc1cccc(Cn2ccc(NC(=O)c3ccc4c(c3)OCO4)n2)c1`, the Inhibition amounted to 15.15% in the test on Klebsiella pneumoniae, 6.79% in the test with Candida albicans and 3.81% in the test on Cryptococcus neoformans.

Turning to `c1ccc(-c2cc(N3CCCCC3)c3ccccc3n2)nc1`, the Inhibition in the test on Klebsiella pneumoniae is 14.97%; in the test on Candida albicans, -0.2%; in the test with Cryptococcus neoformans it was -6.72%.

On to `CC(=O)N(CCN(C(=O)c1ccc(F)cc1)c1ccccc1)c1ccccc1`, for which the Inhibition with Klebsiella pneumoniae is 8.37%; with Candida albicans, 4.16%; with Cryptococcus neoformans it was -8.06%.

For the compound `COC(=O)c1c(NC(=O)c2cc3ccccc3oc2=O)sc2c1CCN(Cc1ccccc1)C2`, the results for the Inhibition with Klebsiella pneumoniae, in the test with Candida albicans and in the test on Cryptococcus neoformans were 12.75%, 2.23% and -2.1%, respectively.

With `CN1CCN(c2nccc3nc(-c4ccc(F)c(F)c4)[nH]c23)CC1`, the Inhibition in the test on Klebsiella pneumoniae is 17.85%; in the test with Candida albicans, 1.66%; in the test on Cryptococcus neoformans, -6.31%.

With `CN1CCC(c2cc(-c3ccncc3)c(-c3ccc(F)cc3)[nH]2)CC1`, the figures for the Inhibition with Klebsiella pneumoniae, in the test on Candida albicans and with Cryptococcus neoformans were 5.43%, 0.45% and 8.69%, respectively.

In the case of `COc1ccc(C(=N)N)cc1-c1cn(-c2ccc(C(=N)N)cc2)nn1.Cl.Cl`, the Inhibition in the test with Klebsiella pneumoniae is 8.73%; in the test with Candida albicans, 3.44%; in the test with Cryptococcus neoformans, 4.63%.

As to `O=C(c1ccc(F)cc1)N(CCNc1ccccc1)c1ccccc1`, the Inhibition in the test with Klebsiella pneumoniae is 12.15%; in the test on Candida albicans, 5.49%; in the test with Cryptococcus neoformans, -9.35%.

With `COc1ccc2nc(C)cc(OCC(=O)Nc3ccccc3OC)c2c1`, the Inhibition with Klebsiella pneumoniae was 17.25%; in the test with Candida albicans it was 0.63%; in the test with Cryptococcus neoformans, -5.56%.

Take `c1coc(CNc2nc(N3CCCCC3)nc3ccccc23)c1`: the Inhibition with Klebsiella pneumoniae was 7.9%; in the test on Candida albicans it was 4.06%; with Cryptococcus neoformans, -16.26%.

With `CC(C)(C)CN1C(=O)C(c2ccccc2)(c2ccccc2)N=C1N`, the Inhibition with Klebsiella pneumoniae is 14.16%; with Candida albicans, 3.38%; in the test with Cryptococcus neoformans, 1.98%.

Take `CC(C)NCC(=O)Nc1cccc(C(=O)Nc2cccc(C(F)(F)F)c2)c1`: the Inhibition in the test with Klebsiella pneumoniae is 10.29%; with Candida albicans, 3.29%; with Cryptococcus neoformans, -11.79%.

Consider `N#CCN(CCCCN1CCN(c2ccc(F)cc2)CC1)C(=O)OCc1ccccc1`, for which the Inhibition in the test on Klebsiella pneumoniae was 11.82%; with Candida albicans, 2.42%; in the test on Cryptococcus neoformans, -5.61%.

For `Cc1ccc2cc(C3NC(=O)c4ccccc4N3)c(Cl)nc2c1` (configuration not stated), the Inhibition in the test with Klebsiella pneumoniae was 19.35%; in the test with Candida albicans it was 3.16%; in the test on Cryptococcus neoformans it was -7.26%.

As for `CC[C@H](CO)NCCN[C@H](CC)CO.Cl.Cl`, the Inhibition with Klebsiella pneumoniae was determined as 9.73%; with Candida albicans it was 3.25%; in the test on Cryptococcus neoformans, 1.15%.

Regarding `Cc1ccc(S(=O)(=O)n2cc(-c3ccnc(N)c3)c3cc(Br)cnc32)cc1`, the Inhibition with Klebsiella pneumoniae is 7.11%; in the test with Candida albicans it was 37.1%; in the test on Cryptococcus neoformans, -2.21%.

Consider `CCC(C)NC(=O)c1ccc(NC(=O)C2(c3ccccc3)CCCC2)cc1` (configuration not stated), for which the Inhibition with Klebsiella pneumoniae was found to be 1.96%; in the test with Candida albicans, 3.52%; in the test with Cryptococcus neoformans, 9.11%.

As to `Cc1c[nH]c(CCNC(=O)c2cc(-c3ccc(Cl)cc3)cs2)n1`, the Inhibition in the test with Klebsiella pneumoniae was 19.09%; with Candida albicans, 2.87%; in the test with Cryptococcus neoformans, -12.96%.

As for `Clc1ccc(CCNc2cc(-c3ccccc3)nc3ncnn23)cc1`, the values for the Inhibition in the test with Klebsiella pneumoniae, in the test on Candida albicans and with Cryptococcus neoformans were 8.91%, 16.3% and -16.06%, respectively.

As to `O=C(NC1CCN(c2ccnc3ccccc23)C1)c1cccc(C(F)(F)F)c1` (configuration not stated), the Inhibition is 12.02% in the test on Klebsiella pneumoniae, 3.54% in the test on Candida albicans and -3.95% with Cryptococcus neoformans.

Turning to `Clc1ccc(-n2cc(COc3ccnc4ccccc34)nn2)cc1`, the Inhibition in the test with Klebsiella pneumoniae is 12.62%; in the test with Candida albicans, 3.14%; with Cryptococcus neoformans, -4.84%.

With `Cl.c1ccc(Oc2ccc(-c3cc(N4CCNCC4)[nH]n3)cc2)cc1`, the Inhibition is -6.32% with Klebsiella pneumoniae, 2.61% in the test on Candida albicans and -9.84% in the test with Cryptococcus neoformans.

As for `CCOc1ccc(-c2nc(NC(=O)CS(=O)(=O)c3ccccc3)sc2C)cc1`, the values for the Inhibition in the test on Klebsiella pneumoniae, in the test with Candida albicans and in the test with Cryptococcus neoformans were 8.83%, 3.16% and -9.26%, respectively.

For `COc1ccc(-c2cncc3ccc(C(=O)NCCCn4ccnc4)nc23)cc1`, the Inhibition in the test on Klebsiella pneumoniae was 3.32%; with Candida albicans, 4.61%; with Cryptococcus neoformans, -8.59%.

Consider `CN(C(=O)c1cc2c(-c3cncnc3)cccc2[nH]1)c1ccccc1`, for which the Inhibition in the test on Klebsiella pneumoniae is 10.84%; with Candida albicans, 6.97%; in the test with Cryptococcus neoformans, -9.57%.

Regarding `CCCNC(=O)N1CCC2(CC1)CC(=O)c1cc(C)ccc1O2`, the Inhibition with Klebsiella pneumoniae was 17.38%; with Candida albicans, 2.86%; in the test on Cryptococcus neoformans, -8.06%.

On to `O=C(Nc1nc(-c2ccccn2)cs1)c1cncn1-c1ccccc1`, for which the Inhibition with Klebsiella pneumoniae is 11.31%; with Candida albicans it was 1.74%; with Cryptococcus neoformans, -8.18%.

`Cl.Cl.Cl.NS(=O)(=O)c1cncc(-c2ccc3nccc(-c4cn[nH]c4)c3n2)c1`: the Inhibition with Klebsiella pneumoniae is -1.63%; in the test with Candida albicans, 3.16%; in the test on Cryptococcus neoformans, -2.89%.

Turning to `COc1ccc(-c2cc(NC(=O)c3ccc(F)cc3Cl)ccc2OC)cc1`, the Inhibition in the test on Klebsiella pneumoniae amounted to 14.44%; in the test with Candida albicans, 5.2%; in the test with Cryptococcus neoformans, 8.48%.

As for `O=C(Nc1c(O)cccc1-c1nc2c(C(=O)O)cccc2o1)c1cc(-c2ccccc2)on1`, the Inhibition is -9.4% in the test on Klebsiella pneumoniae, 3.49% with Candida albicans and -10.86% with Cryptococcus neoformans.

For the compound `CC(C)=CCC/C(C)=C\CNCCNC1C2CC3CC(C2)CC1C3` (configuration not stated), the figures for the Inhibition with Klebsiella pneumoniae, in the test on Candida albicans and in the test with Cryptococcus neoformans were 18.7%, 2.31% and 16.24%, respectively.
